Laboratory results from PubChem BioAssay (EPA / NIEHS).
More than one record can exist for a structure, and the calls need not agree. The source made the active and inactive calls. Rule for the calls: active = hit-call score of the fitted dose curve at least 0.9, where 1 is the maximum; inactive = score below 0.9.

Columns and labels:
[1] = read-out: Transforming growth factor beta 1 (TGFb1), TGFB1 (gene 7040); test: BSK_KF3CT_TGFb1: BioMAP Diversity Plus: KF3CT Assay for Transforming growth factor beta 1 (TGFb1) Biomarker Activity (AID 2283072); conditions: primary human keratinocytes with fibroblasts; actives raise or lower the signal
Summary of the method: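 Signal changes in either direction, relative to DMSO, define activity here. TGF-b1 is read by ELISA from a human keratinocyte-fibroblast co-culture 24 h post-dose.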

[2] = read-out: C-C motif chemokine 2 (Homo sapiens) (UniProt P13500); test: BSK_KF3CT_MCP1: BioMAP Diversity Plus: KF3CT Assay for Monocyte Chemoattractant Protein 1 (MCP1/CCL2) Biomarker Activity (AID 2283073); conditions: primary human keratinocytes with fibroblasts; actives raise or lower the signal
Summary of the method: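 ELISA readout of MCP-1 after 24 h chemical dosing of a human skin primary co-culture of keratinocytes and foreskin fibroblasts. Activity was fitted in both directions against DMSO.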

[3] = read-out: Matrix Metallopeptidase 9 (MMP9), MMP9 (gene 4318); test: BSK_KF3CT_MMP9: BioMAP Diversity Plus: KF3CT Assay for Matrix Metallopeptidase 9 (MMP9) Biomarker Activity (AID 2283074); conditions: primary human keratinocytes with fibroblasts; actives raise or lower the signal;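 for AC50: MMP9 protein level quantified by ELISA in the co-culture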
Summary of the method: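 Human keratinocyte and foreskin fibroblast co-culture exposed to chemicals for 24 h; MMP9 biomarker measured by ELISA, bidirectional fitting relative to DMSO; cytotoxicity tracked by SRB total protein staining in parallel cultures.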

[4] = read-out: urokinase plasminogen activator (uPA), PLAU (gene 5328); test: BSK_KF3CT_uPA: BioMAP Diversity Plus: KF3CT Assay for urokinase plasminogen activator (uPA) Biomarker Activity (AID 2283075); conditions: primary human keratinocytes with fibroblasts; actives raise or lower the signal
Summary of the method: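 Primary human keratinocyte/foreskin fibroblast co-culture exposed to chemical; uPA measured by ELISA at 24 h. Bidirectional fit versus DMSO, with parallel SRB total-protein staining for cytotoxicity.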

CD40, CD40 (gene 958) [5] = test: BSK_LPS_CD40: BioMAP Diversity Plus: LPS Assay for CD40 Biomarker Activity (AID 2283076); conditions: primary human HUVEC with PBMC; actives raise or lower the signal
Summary of the method: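 Cells were dosed, incubated 24 h, then assayed for CD40 by ELISA. Gain or loss of signal was analysed relative to DMSO controls. The culture paired human umbilical vein endothelium with peripheral blood mononuclear cells.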

[6] = read-out: E-selectin (Homo sapiens) (UniProt P16581); test: BSK_LPS_Eselectin: BioMAP Diversity Plus: LPS Assay for Eselectin Biomarker Activity (AID 2283077); conditions: primary human HUVEC with PBMC; actives raise or lower the signal
Summary of the method: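 Primary human vascular co-culture (endothelium plus PBMC) was dosed with chemical, then E-selectin quantified by ELISA at 24 h. Endpoint values derive from bidirectional curve fitting relative to DMSO.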

[7] = read-out: Interleukin-8 (IL8), CXCL8 (gene 3576); test: BSK_LPS_IL8: BioMAP Diversity Plus: LPS Assay for Interleukin-8 (IL8) Biomarker Activity (AID 2283078); conditions: primary human HUVEC with PBMC; actives raise or lower the signal
Summary of the method: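 Readout is IL-8 by ELISA, taken 24 h after compounds were added to LPS-stimulated endothelial/PBMC co-cultures. Both increases and decreases relative to DMSO control were scored through bidirectional fitting.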

[8] = BSK_LPS_SRB: Viability Assessment in the BioMAP Diversity Plus: LPS Assay (AID 2283079); conditions: primary human HUVEC with PBMC;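 note: total protein by sulforhodamine B absorbance as a cytotoxicity measure; measured one day after compound addition; fitted in both directions against DMSO so loss or gain of signal counts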
Summary of the method: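 Readout is SRB absorbance at 560 nm (0.1% stain, TCA-fixed parallel cultures) as a total-protein cytotoxicity measure. Cells: primary human umbilical vein endothelium plus peripheral blood mononuclear cells, 24 h after chemical exposure; DMSO served as baseline.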

[9] = read-out: Interleukin-1 alpha (IL1a), IL1A (gene 3552); test: BSK_LPS_IL1a: BioMAP Diversity Plus: LPS Assay for Interleukin-1 alpha (IL1a) Biomarker Activity (AID 2283080); conditions: primary human HUVEC with PBMC; actives raise or lower the signal
Summary of the method: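 ELISA read-out of IL-1 alpha from a human primary vascular co-culture (endothelium plus PBMC) under LPS, sampled 24 hours post-dosing. Activity was fitted in both directions relative to DMSO controls.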

[10] = read-out: Monocyte Chemoattractant Protein-1 (MCP1), CCL2 (gene 6347); test: BSK_LPS_MCP1: BioMAP Diversity Plus: LPS Assay for Monocyte Chemoattractant Protein-1 (MCP1) Biomarker Activity (AID 2283081); conditions: primary human HUVEC with PBMC; actives raise or lower the signal;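 for AC50: secreted MCP-1 protein quantified by ELISA in culture supernatant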
Summary of the method: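 Human endothelial–PBMC co-cultures were dosed with chemical, then LPS-driven MCP-1 levels were quantified by ELISA at 24 h. Activity in either direction was fitted versus DMSO negative control.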

[11] = BSK_LPS_PGE2: BioMAP Diversity Plus: LPS Assay for Prostaglandin E2 (PGE2) Biomarker Activity (AID 2283082); conditions: primary human HUVEC with PBMC; actives raise or lower the signal
Summary of the method: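 Endpoint derived from bidirectional curve fitting versus DMSO of ELISA-measured PGE2 in LPS-stimulated human primary vascular co-culture (HUVEC with PBMC) harvested at 24 h.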

[12] = read-out: Macrophage colony-stimulating factor (MCSF), CSF1 (gene 1435); test: BSK_LPS_MCSF: BioMAP Diversity Plus: LPS Assay for Macrophage colony-stimulating factor (MCSF) Biomarker Activity (AID 2283083); conditions: primary human HUVEC with PBMC; actives raise or lower the signal
Summary of the method: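 ELISA readout of M-CSF after 24 h compound exposure in a human endothelial/PBMC co-culture. Activity, in either direction, is fitted relative to DMSO vehicle.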

[13] = read-out: Tumor necrosis factor (Homo sapiens) (UniProt P01375); test: BSK_LPS_TNFa: BioMAP Diversity Plus: LPS Assay for Tumour Necrosis Factor alpha (TNFa) Biomarker Activity (AID 2283085); conditions: primary human HUVEC with PBMC; actives raise or lower the signal
Summary of the method: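 Primary human vascular co-culture of HUVEC and PBMC; TNFa ELISA 24 h after treatment, analysed as increase or decrease relative to DMSO control.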

[14] = read-out: Vascular cell adhesion molecule 1 (VCAM1), VCAM1 (gene 7412); test: BSK_LPS_VCAM1: BioMAP Diversity Plus: LPS Assay for Vascular cell adhesion molecule 1 (VCAM1) Biomarker Activity (AID 2283086); conditions: primary human HUVEC with PBMC; actives raise or lower the signal
Summary of the method: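 Primary human vascular co-culture (umbilical vein endothelium plus PBMC) stimulated with LPS received chemical; 24 h later VCAM-1 was read by ELISA. Overt cytotoxicity was assessed by sulforhodamine B staining of parallel cultures at the same time point.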

CD38, CD38 (gene 952) = test: BSK_SAg_CD38: BioMAP Diversity Plus: SAg Assay for CD38 Biomarker Activity (AID 2283087); conditions: primary human HUVEC with PBMC; actives raise or lower the signal
Summary of the method: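 Fluorescence ELISA of cell-surface CD38 served as the read-out, with either increase or decrease fitted against DMSO controls. Cells were a human umbilical vein endothelium plus PBMC co-culture under SEB/TSST-1 stimulation, measured 24 h after dosing.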

CD40, CD40 (gene 958) [15] = test: BSK_SAg_CD40: BioMAP Diversity Plus: SAg Assay for CD40 Biomarker Activity (AID 2283088); conditions: primary human HUVEC with PBMC; actives raise or lower the signal
Summary of the method: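 Compounds were dosed onto a human primary endothelial–PBMC co-culture, and after 24 h CD40 was quantified by ELISA using a fluorescence signal. Activity in either direction was fitted relative to DMSO.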

CD69, CD69 (gene 969) = test: BSK_SAg_CD69: BioMAP Diversity Plus: SAg Assay for CD69 Biomarker Activity (AID 2283089); conditions: primary human HUVEC with PBMC; actives raise or lower the signal;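 for AC50: cell surface CD69 protein quantified by ELISA with fluorescence detection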
Summary of the method: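 Primary human vascular co-culture (umbilical vein endothelium with peripheral blood mononuclear cells) exposed to test chemical for 24 h. CD69 levels quantified by fluorescence ELISA; DMSO served as negative control for bidirectional fitting.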

[16] = read-out: Monocyte Chemoattractant Protein-1 (MCP1), CCL2 (gene 6347); test: BSK_SAg_MCP1: BioMAP Diversity Plus: SAg Assay for Monocyte Chemoattractant Protein-1 (MCP1) Biomarker Activity (AID 2283090); conditions: primary human HUVEC with PBMC; actives raise or lower the signal
Summary of the method: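 MCP-1 levels in the endothelial–PBMC SAg co-culture were quantified by ELISA at 24 h post-dosing; both increases and decreases versus DMSO scored. Cytotoxicity monitored by SRB total protein in parallel cultures.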

[17] = read-out: E-selectin (Homo sapiens) (UniProt P16581); test: BSK_SAg_Eselectin: BioMAP Diversity Plus: SAg Assay for Eselectin Biomarker Activity (AID 2283091); conditions: primary human HUVEC with PBMC; actives raise or lower the signal
Summary of the method: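 Co-culture: HUVEC + PBMC. Dose compound; 24 h. ELISA for E-selectin. Bidirectional fit vs DMSO.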

[18] = read-out: Tissue Factor, F3 (gene 2152); test: BSK_LPS_TissueFactor: BioMAP Diversity Plus: LPS Assay for Tissue Factor Biomarker Activity (AID 2283084); conditions: primary human HUVEC with PBMC; actives raise or lower the signal
Summary of the method: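 ELISA signal for cell-surface Tissue Factor (CD142) was read 24 h after compound dosing of an LPS-stimulated human endothelial–PBMC primary co-culture. Gain or loss of signal was scored relative to DMSO.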

Measured: AC50

E-selectin (Homo sapiens), sequence (P16581 whole entry, looked up): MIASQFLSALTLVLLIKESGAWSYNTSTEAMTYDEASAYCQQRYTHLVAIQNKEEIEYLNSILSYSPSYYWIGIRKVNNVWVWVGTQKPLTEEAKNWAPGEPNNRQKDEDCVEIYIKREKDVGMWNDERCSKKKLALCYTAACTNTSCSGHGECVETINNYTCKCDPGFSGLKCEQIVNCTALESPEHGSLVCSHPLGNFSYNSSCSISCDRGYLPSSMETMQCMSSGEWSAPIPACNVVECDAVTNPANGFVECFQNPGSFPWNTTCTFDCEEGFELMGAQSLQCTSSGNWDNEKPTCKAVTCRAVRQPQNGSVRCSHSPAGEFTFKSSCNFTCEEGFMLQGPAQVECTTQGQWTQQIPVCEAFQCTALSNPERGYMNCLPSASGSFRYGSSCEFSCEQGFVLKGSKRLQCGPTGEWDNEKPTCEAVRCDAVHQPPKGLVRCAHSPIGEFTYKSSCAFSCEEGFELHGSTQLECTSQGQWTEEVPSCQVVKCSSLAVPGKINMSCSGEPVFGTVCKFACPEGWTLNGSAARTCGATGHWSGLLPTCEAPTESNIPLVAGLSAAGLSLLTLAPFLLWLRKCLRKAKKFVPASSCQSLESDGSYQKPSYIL
Tumor necrosis factor (Homo sapiens), sequence (P01375 whole entry, looked up): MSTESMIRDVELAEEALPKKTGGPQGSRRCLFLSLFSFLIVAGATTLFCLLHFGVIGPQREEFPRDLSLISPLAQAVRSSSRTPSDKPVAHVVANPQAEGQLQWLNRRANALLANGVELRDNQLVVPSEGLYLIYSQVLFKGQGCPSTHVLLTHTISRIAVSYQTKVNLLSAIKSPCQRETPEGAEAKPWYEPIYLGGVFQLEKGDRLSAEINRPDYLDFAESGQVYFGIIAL

O=C(CCl)NCO
active: [7] 0.0625 µM
not listed: [18]
inactive: all other assays above

C#CCOC(=O)/C=C(C)/C=C/CC(C)CCCC(C)C (stereo unspecified)
active: CD40, CD40 (gene 958) [5] 20 µM | [6] 20 µM | [7] 0.242 µM | CD69, CD69 (gene 969) 20 µM
not listed: [18]
inactive: all other assays above

Oc1ccc(Cc2ccc(O)cc2)cc1
not listed: [18]
inactive: all other assays above

COc1ccccc1N
not listed: [18]
inactive: all other assays above

CC(C=O)Cc1ccc2c(c1)OCO2 (stereo unspecified)
not listed: [18]
inactive: all other assays above

O=[N+]([O-])c1ccc(Nc2ccccc2)cc1
active: [13] 32.5 µM
not listed: [18]
inactive: all other assays above

O=C(O)C1(c2ccc3c(c2)OC[C@H](Cc2ccc(-c4ccccc4)cc2)[C@H]3O)CCCC1
active: [2] 13.6 µM | [3] 12.9 µM | [4] 28.6 µM | CD40, CD40 (gene 958) [5] 20 µM | [14] 20 µM | CD38, CD38 (gene 952) 23.3 µM | CD40, CD40 (gene 958) [15] 20 µM | [16] 20 µM | [17] 14.1 µM
not listed: [1] | [18]
inactive: all other assays above

Cc1cc(Cl)ccc1N
not listed: [18]
inactive: all other assays above

Cc1ccccc1OP(=O)(Oc1ccccc1C)Oc1ccccc1C
active: [2] 12.1 µM | [3] 5.56 µM | [4] 20 µM | CD40, CD40 (gene 958) [5] 9.38 µM | [6] 9.59 µM | [7] 12.6 µM | [8] 12.3 µM | [9] 11 µM | [10] 12.7 µM | [12] 11.2 µM | [14] 11.4 µM | CD38, CD38 (gene 952) 28.9 µM | CD40, CD40 (gene 958) [15] 12.5 µM | CD69, CD69 (gene 969) 13.8 µM | [16] 14.8 µM | [17] 30.6 µM
inactive: [1] | [11] | [13]

CC(C)(C)c1ccccc1O
active: [10] 3.18 µM
not listed: [4]
inactive: all other assays above

O=c1oc2ccccc2c(O)c1C(CC(O)c1ccc(-c2ccc(Br)cc2)cc1)c1ccccc1 (stereo unspecified)
active: [1] 5.23 µM | [2] 10 µM | [3] 19.1 µM | [4] 5.28 µM | CD40, CD40 (gene 958) [5] 13 µM | [6] 14.3 µM | [7] 0.0502 µM | [8] 12.4 µM | [10] 19.1 µM | [12] 12.8 µM | [14] 14.1 µM | CD38, CD38 (gene 952) 23 µM | CD40, CD40 (gene 958) [15] 14.1 µM | CD69, CD69 (gene 969) 19.1 µM | [16] 22.6 µM | [17] 28.6 µM
inactive: [9] | [11] | [13]

NC(=O)CCl
not listed: [18]
inactive: all other assays above

O=C(Cc1ccccc1)OCCc1ccccc1
inactive: [2] | [3] | [4] | CD40, CD40 (gene 958) [5] | [6] | [7] | [8] | [9] | [10] | [11] | [12] | [13] | [14] | CD38, CD38 (gene 952) | CD40, CD40 (gene 958) [15] | CD69, CD69 (gene 969) | [16] | [17]
active: [9] 3.97 µM
